# Bioassay records (PubChem BioAssay)
# Sm TGR inh = blocks Schistosoma mansoni thioredoxin glutathione reductase; Q962Y6; purified TGR, DTNB reduction, TNB absorbance 405 nm; Potency, µM (series often up to 114 µM), for the others: at the highest dose activity change, negative = inhibition, usual class: inhibitors; hit rate 3% among 360,000; AID 485364; note: potency is the fitted concentration of half-maximal effect; % is set by controls: 0 for no effect and ±100 for the full control effect; nearly all actives have a fitted effect of over 60% in size
#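 TGR 20 nM + NADPH 100 uM (dispensed conc.), cpd preinc 15 min RT; start with NADPH (500 uM addition) then DTNB (15 mM addition). Kinetic TNB absorbance, 405 nm filter. Four-parameter Hill fit across titration.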
# CHX counter = counter-screen for Shiga toxin inhibitors: cycloheximide protein synthesis inhibition; cell reporter, cycloheximide protein synthesis inhibition counterscreen; max response, %; hit rate 12% among 300,000; AID 2314; in the data active = max response mostly above about 13%, no sharp cut-off; inactive = mostly below about 14%; note: read at 38.3 µM for the half of the compounds with a filed dose; 0% is about no effect
# Shiga inhibitor = inhibitors of Shiga toxin in Vero cells | Vero cells, Shiga toxin protein synthesis inhibition reporter | inhibition, % at 38.7 µM | hit rate 9.2% among 290,000; in the data active = inhibition mostly above about 28%, no sharp cut-off; inactive = mostly below about 43%; note: 0% is about no effect
# LmPK inhibitor = inhibitors of Leishmania mexicana pyruvate kinase. Q27686. purified LmPK, Kinase-Glo ATP luminescence, 1 h. Potency, µM (top dose mostly 57.5 µM), inactives show top-dose activity change, negative = inhibition, usual class: inhibitors. hit rate 0.37% among 290,000. AID 1721; note: potency is the fitted concentration of half-maximal effect; % is set by controls: 0 for no effect and ±100 for the full control effect
#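 Pyruvate kinase activity monitored as ATP production (luciferase luminescence). Conditions: 0.1 nM enzyme, 0.5 mM PEP, 0.1 mM ADP, 1 h, RT; normalized against uninhibited and no-enzyme wells.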
# Tb PYK inh = T. brucei pyruvate kinase inhibition; Q57TT1; TbPYK enzyme, Kinase-Glo Plus ATP luminescence, 45 min; Potency, µM (doses to about 76.8 µM), for the others: at the top dose activity, negative = inhibition, usual class: inhibitors; hit rate 0.12% among 410,000; note: potency is the fitted concentration of half-maximal effect; % is set by controls: 0 for no effect and ±100 for the full control effect; nearly all actives have a fitted effect of over 50% in size
#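 T. brucei PYK with substrate was exposed to pin-transferred compounds across a concentration series, then started with 130 uM ADP (final). After 45 min at room temperature, Kinase-Glo Plus luminescence was read, normalized and curve-fitted.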
# FBPA Giardia inh = inhibitors of Giardia lamblia fructose-1,6-bisphosphate aldolase | hit rate 0.71% among 290,000 | AID 2451 | A8B2U2 | Potency, µM (titrated, usually from 59.6 µM), for inactives: at the top dose activity, negative = inhibition, hits mostly inhibitors | purified Giardia FBPA; note: potency is the fitted concentration of half-maximal effect; % is set by controls: 0 for no effect and ±100 for the full control effect; nearly all actives have a fitted effect of over 55% in size
# Target sequence (A8B2U2 whole entry, looked up): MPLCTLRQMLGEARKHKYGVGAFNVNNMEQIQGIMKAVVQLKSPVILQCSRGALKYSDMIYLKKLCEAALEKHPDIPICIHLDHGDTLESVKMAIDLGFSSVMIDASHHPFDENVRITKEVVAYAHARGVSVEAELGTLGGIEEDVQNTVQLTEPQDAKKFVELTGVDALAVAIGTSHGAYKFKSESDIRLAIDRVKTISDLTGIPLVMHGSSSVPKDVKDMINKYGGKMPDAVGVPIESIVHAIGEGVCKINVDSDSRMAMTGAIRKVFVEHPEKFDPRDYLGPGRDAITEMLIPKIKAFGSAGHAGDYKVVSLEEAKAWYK
#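 40 nM FBPA preincubated 10 min at RT with compound (up to 57.5 uM final), then substrate plus GAPDH/TPI/NAD/arsenate coupling and diaphorase/resazurin added. Fluorescence read after 20 min at RT, 525/598 nm.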
# Numbers without * were called inactive; u = inconclusive; x = not tested or not shown; [ ] = dose if it differs, or a comment. This excerpt belongs to a sample that is enriched for hits. Unless noted, calls come from the whole dose curve; as a rule, active = well fitted curve in the direction sought with a large enough effect; inconclusive = small, poorly fitted or top-dose-only effect, or another doubt; inactive = no such curve, though single readings can be large; an effect the other way counts as inactive or inconclusive.
SMILES,Sm TGR inh,CHX counter,Shiga inhibitor,LmPK inhibitor,Tb PYK inh,FBPA Giardia inh
Cn1cc(SCC(=O)Nc2ccc3c(c2)OCCO3)c2ccccc21,-4%,24*,63*,1%,u,-2%
O=C(OCc1ccc([N+](=O)[O-])cc1)c1ccc2ccccc2n1,3%,6,-4,6%,6%,-2%
CC(=O)n1cc(N(C(=O)CCl)c2ccc([N+](=O)[O-])cc2)c2ccccc21,0.71µM*,-2,-6,4%,-3%,-13%
COc1ccc(NC(=O)Nc2sc3nc4n(c(=O)c3c2C)CCC(C)CC4)cc1OC (configuration not stated),u,x,x,x,-3%,x
COc1ccc(NC(=O)CC2CCCCC2)cc1OC,-1%,27*,36,-1%,-3%,-13%
Nc1cc(N)c(OCC(F)(F)F)cc1OCC(F)(F)F,1.1µM*,2,7,-6%,-27%,u
O=C(N/N=C1/CCSC1)c1cc(Br)ccc1O,x,5,21,-3%,1%,-4%
CCOC(=O)c1cn2nc(Oc3ccc(NC(C)=O)cc3)ccc2n1,9%,25*,59*,-2%,9%,2%
CCCNC(=O)c1cc(-c2ccco2)on1,-28%,49*,120*,-6%,0%,-3%
Cc1ccc(CNC(=O)CCCc2ccccc2)cc1,15%,27,3,-2%,7%,-2%
Cn1c(CSc2nc3ccccc3s2)nc2ccccc21,0%,39*,77*,-29%,x,-17%
O=C(Nc1nc2n(n1)C(c1ccccc1)C=C(c1ccc(Cl)cc1)N2)c1ccco1 (configuration not stated),14µM*,x,x,x,3%,x
Nc1nc2ccccc2[nH]1,1%,2,-7,3%,-7%,-19%
O=C1Nc2cc(C(=O)N3CCC4(CC3)OCCO4)ccc2NC1CSCc1cccc(F)c1 (configuration not stated),50µM*,6,-5,22%,x,x
CCCCC/C(=N\NC(=O)CCC(=O)NCc1ccccc1)c1ccccc1,-2%,-3,-5,1%,0%,0%
Cc1cccc(-c2nc(C#N)c(NC3CCCCC3)o2)c1,-4%,50*,168*,-2%,-11%,-3%
O=C(NCCCO)c1ccc2nc(-c3ccco3)c(-c3ccco3)nc2c1,2.5µM*,9,-7,-14%,u,u
CCNC(C)Cc1ccc2c(c1)OCO2 (configuration not stated),x,x,x,x,6%[157 µM],x
Cn1c(N)c(C#N)c2c(c1=S)CSC(C)(C)C2,13µM*,-3,-15,4%,-21%,u
O=C(Nc1cccnc1)c1cc(-c2cccs2)on1,0%,1,-5,-7%,-3%,-3%
Cn1c(SCc2ccc(F)cc2)nnc1-c1ccccn1,4%,39*,116*,1%,-12%,9%
COc1ccccc1-c1cc2nc(C)c(CCC(=O)NCCc3ccc(SC)cc3)c(C)n2n1,-6%,x,x,x,-3%,x
COCCn1c(=O)c(-c2ccc(Cl)cc2)nc2cnc(OCc3ccccc3)nc21,x,x,x,x,x,6%
CCOC(=O)C1CCCN(C(=O)c2ccc3c(c2)N(Cc2ccc(Cl)cc2)C(=O)c2ccccc2S3=O)C1 (configuration not stated),1%,x,x,x,-7%,x
CC(=O)Nc1nnc(COc2ccccc2)s1,-10%,21*,55*,-2%,3%,5%
SMILES,Sm TGR inh,CHX counter,Shiga inhibitor,LmPK inhibitor,Tb PYK inh,FBPA Giardia inh
COc1cccc(-c2nn(Cc3ccccc3)cc2CO)c1,3%,45*,90*,2%,1%,1%
O=C(COc1ncnc2ccccc12)c1ccc2c(c1)OCCO2,0%,55*,132*,2%,3%,5%
CCC(C)NC(=O)CSc1nc2cc3c(cc2c(=O)n1CCCC(=O)NCCc1ccc(OC)c(OC)c1)OCO3 (configuration not stated),1%,x,x,x,-4%,x
CC(C)C[C@H](NC(=O)[C@@H]1CCCN1C(=O)[C@H](Cc1ccccc1)NC(=O)[C@H](C)NC(=O)[C@H](CCC(=O)O)NC(=O)[C@H](C)NC(=O)[C@H](CO)NC(=O)[C@H](CCC(=O)O)NC(=O)[C@H](CC(=O)O)NC(=O)[C@H](CCC(=O)O)NC(=O)[C@H](C)NC(=O)CNC(=O)[C@H](CC(N)=O)NC(=O)[C@@H]1CCCN1C(=O)[C@H](Cc1ccc(O)cc1)NC(=O)[C@@H](NC(=O)[C@H](CCCCN)NC(=O)[C@@H](NC(=O)[C@@H]1CCCN1C(=O)[C@@H](N)CCCNC(=N)N)C(C)C)C(C)C)C(=O)N[C@@H](CCC(=O)O)C(=O)N[C@@H](Cc1ccccc1)C(=O)O,x,-6,7,x,x,1%
CC(=O)Nc1csc2ccccc12,x,-2,24,1%,6%,0%
NC(=O)c1c(NC(=O)CSc2nnc(-c3ccco3)n2-c2ccccc2)sc2c1CCC2,22µM*,10,7,3%,-2%,-18%
Cn1nnc(NC(=O)c2ccccc2)n1,0%,0,16,0%,7%,4%
Cc1nnc(SCC2=C(C(=O)O)N3C(=O)C(NC(=O)Cc4ccccc4)C3SC2)s1 (configuration not stated),13µM*,x,x,x,-11%,x
CO/N=C(/CS(=O)(=O)c1ccc(C)cc1)c1ccc(OC)cc1,40µM*,7,8,3%,-7%,u
CCSC1=N/C(=C/c2ccsc2)C(=O)N1c1ccccc1,2%,-2,-9,3%,3%,-2%
COc1ccc(Cl)cc1C(=O)NNC(=O)c1ccc(F)c(S(=O)(=O)N2CCOCC2)c1,x,x,x,x,-5%,x
CC1=Nc2cccc3cccc(c23)N1,40µM*,-2,-26,-1%,-10%,6%
CCNC(=S)NNC(=O)c1cc(-c2ccccc2C)nc2ccccc12,-14%,2,19,1%,-3%,7%
CCOC(=O)Nc1ccc(C(=O)/C=C/c2ccccc2)cc1,-8%,22*,29,-5%,-2%,-10%
CC(C)Oc1ccc(C(=O)N(Cc2ccco2)c2ccccn2)cc1,4%,x,x,x,-1%,x
COc1cc(C(=O)Nc2nc3ccccc3s2)ccc1OCc1c(C)noc1C,9%,18*,12,3%,0%,1%
CCc1ccc2oc(C(=O)NCc3ccncc3)c(C)c2c1,-6%,22*,50*,-3%,0%,7%
CS(=O)(=O)c1sc(C#N)c2c1C(=O)CC(c1ccccc1)C2 (configuration not stated),0.32µM*,-5,-7,-1%,4%,-13%
C(=N\Nc1nc(-c2ccccc2)cs1)/c1ccco1,-7%,38*,61*,0%,-27%,-16%
COc1cccc(NC(=O)c2ccccc2-c2nc(-c3ccc(Cl)cc3)no2)c1,2%,59*,62*,4%,-10%,1%
